High-throughput results from PubChem.
Marburg entry: inhibitors of Marburg virus binding or entry into cells; Marburg virus pseudotype entry/binding inhibition, cell-based; Potency, µM (highest dose often 49.2 µM), without a hit: at the highest dose activity change, negative = inhibition, usual class: inhibitors; 6.5% of 18,000 active; AID 720532
LASV entry inh: inhibitors of Lassa virus binding or entry into cells; 4.1% of 18,000 active; Lassa virus pseudotyped entry inhibition, cell-based qHTS; Potency, µM (titrated, usually from 49.2 µM), inactives show at the top dose activity change, negative = inhibition, hits mostly inhibitors
The depositor's hits bear a star; ? = inconclusive; · = not tested or not shown; ! = not active in a repeat; [ ] = remark or other dose. This is a sample that favours compounds with a hit; in the whole collection about 8.6% have one here. The call rests on the fitted dose curve; tested in HEK293 cells. On the % scale 0 is the no-effect control and ±100 the full control effect; potency means the concentration at half of the fitted maximal effect.

SMILES	Marburg entry	LASV entry inh
COc1cc(CN2CCN(CCCSc3cc(C(C)(C)C)c(O)c(C(C)(C)C)c3)CC2)cc(OC)c1OC	2.8µM*	20µM*
CC(O)c1cccc(-c2ccc(CN3C[C@]4(CO)OC(CO)C[C@H]4[S+]3(=O)[O-])cc2)c1 (some centres undefined)	14%	-26%
O=C1NC(=O)c2c1c1c3ccccc3n3c1c1c2c2ccccc2n1C1CCC3O1	1.1µM*	?
C=CCN(C)CCCCCCOc1ccc(C(=O)c2ccc(Br)cc2)c(F)c1	4µM*	?
COC(=O)[C@@H]1C[C@H](NC(=O)c2ccccn2)CN1Cc1cccc2ccccc12	1%	-2%
C=CC[C@@H]1C=C[C@@H](Oc2ccc(OC)cc2)[C@H](COC(=O)c2ccc(Br)cc2)O1	-4%[8.59 µM]	-31%[8.59 µM]
CCN(CC)c1ccc(C(=C2C=CC(=[N+](CC)CC)C=C2)c2ccccc2)cc1	0.28µM*	0.32µM*
CC(=O)OC1CCC2(C)C3=C(CCC2C1(C)C)[C@@]1(C)CCC(C(C)CCC=C(C)C)[C@@]1(C)CC3 (some centres undefined)	-14%	-8%
CN(C/C=C/c1ccccc1)Cc1cccc2ccccc12	3%	-16%[17.8 µM]
CN1CCN(CCCN2c3ccccc3Sc3ccc(S(=O)(=O)N(C)C)cc32)CC1	?	-13%[17.8 µM]
C#CCCCON=C1C[C@@H](O)[C@H](O)[C@H]2[C@@H]3C(=O)N(C[C@@H]4CCCO4)C(=O)[C@@H]3CC[C@H]12	4%[8.59 µM]	?
OC[C@H]1O[C@@H](n2cnc3c(NC4CCCC4)nc(Cl)nc32)[C@H](O)[C@@H]1O	13%	-17%
CC(=O)C1=C(C)C[C@@]2(CC1)C(=O)[C@H](Cc1ccccc1)N(Cc1ccccc1)S2(=O)=O	-17%	7%
COC(=O)[C@@]1(C=C2c3ccc(OC)cc3[C@@H](OC)[C@@H]2C)[C@@H]2C=CC[C@@H]21	-11%[8.59 µM]	-26%[8.59 µM]
COCCNc1nc(-c2ccccc2CN(C)C)nc2ccccc12	13µM*	-24%
CCCCC(=O)O[C@@]1(C(=O)CO)C(C)CC2C3CCC4=CC(=O)C=C[C@@]4(C)[C@]3(F)C(O)C[C@]21C (some centres undefined)	-13%	-2%
CC(C)C[C@H]1COc2c(Cl)cccc2S(=O)(=O)N1C	12%	·
CC(C)C[C@@H](NC(=O)[C@@H](O)[C@H](N)Cc1ccccc1)C(=O)O	18%	6%
CN1CC[C@@]2(c3cccc(O)c3)Cc3nc4ccccc4cc3C[C@H]2C1	18µM*	-4%
O=S1(=O)c2cc(Cl)ccc2Oc2ccccc2CN1Cc1cccc(F)c1	?	-13%
COC(=O)[C@H]1CC=C[C@H]2CCN(Cc3ccc(Cl)c(Cl)c3)C(=O)[C@@H]12	-26%	-22%
CCCCn1c(C)cc2c(c1=O)[C@H]1O[C@](c3ccsc3)(Cc3ccccc31)O2	?	11%[8.59 µM]
COc1ccc(CC2NCCc3cc(OC)c(OC)cc32)cc1OC (centres undefined)	-18%	2%
C[C@@]12CCC(O)C[C@H]1CCC1C2CC[C@]2(C)C(=O)CCC12 (some centres undefined)	-17%	-3%
COc1cccc([C@@H]2Oc3ccc(OC)cc3C(=O)[C@H]2OC(=O)NCCOc2ccccc2)c1	-10%	-4%
SMILES	Marburg entry	LASV entry inh
C[C@H]1CCCC=CC2C[C@H](O)C[C@@H]2[C@H](O)C=CC(=O)O1 (some centres undefined)	35µM*	?
CCCC[C@@H](C=O)NC(=O)[C@H](CC(C)C)NC(=O)[C@H](CC(C)C)NC(C)=O	0.089µM*	10µM*
C[C@@H]1[C@@H](c2ccccc2)Oc2c(Cl)cccc2S(=O)(=O)N1Cc1ccc(F)cc1	?	7%
C[C@@H]1O[C@H](O[C@@H]2CC[C@@]3(C=O)[C@H]4CC[C@@]5(C)[C@@H](C6=CC(=O)OC6)CC[C@@]5(O)[C@@H]4CC[C@]3(O)C2)C[C@H](O)[C@@H]1O	3.5µM*	3.5µM*
CC(C)C[C@H](NC(=O)[C@H](CCc1ccccc1)NC(=O)CN1CCOCC1)C(=O)N[C@@H](Cc1ccccc1)C(=O)N[C@@H](CC(C)C)C(=O)[C@@]1(C)CO1	?	11µM*
CC(CCN1CCCc2nc(C)c(C)cc21)=NOC[C@@H](O)COCc1ccco1	?	-17%[8.59 µM]
C[C@@]12C(=O)OC(=O)[C@]1(C)C1CCC2O1	4.5µM*	2.2µM*
CCC1CC2C=CCS[P@](=O)(O2)O1 (some centres undefined)	18%	-31%
C[C@H]1O[C@@H](O[C@H]2[C@@H](O)C[C@H](O[C@H]3[C@@H](O)C[C@H](O[C@H]4CC[C@]5(C)C6CC[C@]7(C)[C@@H](C8=CC(=O)OC8)CC[C@]7(O)C6CC[C@@H]5C4)O[C@@H]3C)O[C@@H]2C)C[C@H](O)[C@@H]1O (some centres undefined)	?	0.0025µM*
C=C1CCC2C(C)(CO)C(O)CCC2(C)C1C/C=C1\C(=O)OCC1O (centres undefined)	11µM*	?
O=C(CC(=O)c1ccccc1)c1ccccc1	35%	59%
CCCNC(=O)OC[C@H]1O[C@H](CCON=C2C[C@@H](O)[C@@H](O)[C@@H]3[C@H]4C(=O)N(CC)C(=O)[C@@H]4CC[C@H]23)C=C[C@H]1Oc1ccc(OC)cc1	0%[8.59 µM]	-3%[8.59 µM]
CCCCCCN1C[C@H](n2cc(C3CC3)nn2)[C@@H](O)C[C@H]1c1ccc(C)cc1	-31%	-25%
CCc1cc2c(nc1CC)CCN(CCC(C)=NOC[C@@H](C)[C@H](OCc1ccccc1)C(C)C)C2	-17%[8.59 µM]	-5%[8.59 µM]
CC(C)=CCN1C(=O)[C@@]2(CC(C)=C[C@@H](COCc3ccccc3)O2)c2ccccc21	3%[8.59 µM]	·
